Experiment [1] is described as follows: ATG_GLI_CIS: Attagene CIS-FACTORIAL HepG2 Assay for human Zinc Finger Protein GLI1 (AID 2282945). The following applies: HepG2, Attagene cis-factorial reporter mRNA, GLI element; actives raise or lower the signal. In outline: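 Bidirectional curve fits relative to DMSO, using reporter mRNA levels from RT-PCR plus capillary electrophoresis. Cells were HepG2 transiently carrying cis-regulated reporter constructs, harvested 24 h after dosing.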

A short description of experiment [2]: ATG_GRE_CIS: Attagene CIS-FACTORIAL HepG2 Assay for human Glucocorticoid Response Elements (GRE) (AID 2282947). The following applies: HepG2 GRE cis-reporter, Attagene multiplex mRNA; actives raise or lower the signal. In outline:
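Transient MRTU transfection of human HepG2 liver cells; cis-regulated reporters report endogenous factors. 24 h dosing → RNA isolation → RT-PCR → 6-FAM primer extension → HpaI cut → CE fragment analysis. Bidirectional fit, DMSO negative control.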

Experiment [3] in a line: ATG_ISRE_CIS: Attagene CIS-FACTORIAL HepG2 Assay for human Interferon Regulatory Factor 1 (IRF1) binding to an Interferon-Stimulated Response Element (ISRE) (AID 2282948). The following applies: HepG2 ISRE cis-reporter (Attagene), mRNA transcription readout; actives raise or lower the signal. In outline: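 Quantitation relies on labelled RT-PCR fragments separated by capillary electrophoresis. Human HepG2 cells bearing cis-promoter reporter constructs were treated 24 h; DMSO served as baseline for bidirectional fitting.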

Experiment [4] is described as follows: ATG_M_32_CIS: Attagene CIS-FACTORIAL HepG2 Assay for M32 Transcription Factor (Internal Marker) (AID 2282949).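 Further: background control marker of the multiplexed CIS panel rather than a real target.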 Particulars: HepG2 Attagene cis-factorial M32 reporter, mRNA; actives raise or lower the signal. The method, boiled down:
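Fluorescent capillary electrophoresis peaks of HpaI-digested, FAM-labelled RT-PCR reporter products give the signal. Source: transiently transfected human liver HepG2 cells, 24 h after chemical dosing; bidirectional fitting against DMSO.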

The target in experiment [5] is Hepatocyte nuclear factor 6 (Homo sapiens) (UniProt Q9UBC0). The experiment is described as follows: ATG_HNF6_CIS: Attagene CIS-FACTORIAL HepG2 Assay for human Hepatocyte Nuclear Factor 6 (HNF6) (AID 2282952). The following applies: HepG2 Attagene cis-factorial HNF6 reporter transcription; actives raise or lower the signal. The method, boiled down:
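Reporter mRNA induction or loss in HepG2 after 24 h exposure; transient cis-MRTU transfection; fragments quantified by capillary electrophoresis; bidirectional analysis, DMSO as negative control.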

For experiment [6], the target named is Heat shock factor protein 1 (Homo sapiens) (UniProt Q00613). As to the kind of experiment: ATG_HSE_CIS: Attagene CIS-FACTORIAL HepG2 Assay for human Heat Shock Transcription Factor 1 (HSE) (AID 2282953). The following applies: HepG2 HSE cis-reporter, Attagene RNA transcription; actives raise or lower the signal. The method, boiled down:
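Endogenous transcription factor activity in transiently transfected HepG2, read as reporter mRNA by RT-PCR with fluorescent capillary electrophoresis after 24 h. Gain or loss of signal fitted versus DMSO baseline.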

Experiment [7] can be described thus: ATG_MRE_CIS: Attagene CIS-FACTORIAL HepG2 Assay for human Metal Responsive Element (MRE) (AID 2282954). Particulars: HepG2 MRE cis-reporter transcription, Attagene multiplex; actives raise or lower the signal. In outline: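 Transient MRTU transfection of HepG2 (FuGene 6); 24 h dosing; total RNA → oligo(dT) RT, PCR, 6-FAM primer extension, HpaI cut, CE. Bidirectional fit vs DMSO.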

Experiment [8] concerns the target Paired box protein Pax-6 (Homo sapiens) (UniProt P26367). The experiment is described as follows: ATG_Pax6_CIS: Attagene CIS-FACTORIAL HepG2 Assay for human Paired Box 6 (PAX6) (AID 2282956). The following applies: HepG2 CIS-FACTORIAL PAX6 reporter transcription, RNA readout; actives raise or lower the signal. In outline: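 After twenty-four hours of chemical exposure, transfected HepG2 cells are harvested for RNA. Cis-promoter reporter transcripts are amplified, fluorescently labelled and sized by capillary electrophoresis, with gain and loss of signal scored against DMSO.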

A short description of experiment [9]: ATG_PXRE_CIS: Attagene CIS-FACTORIAL HepG2 Assay for human Pregnane X Receptor Element (PXRE) (AID 2282957). Particulars: HepG2 Attagene CIS-FACTORIAL PXRE reporter, mRNA; actives raise or lower the signal. In outline:
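Transiently transfected HepG2 cells were dosed and incubated for 24 h. RNA was then isolated, DNase-treated, reverse-transcribed and reporter sequences amplified. Labeled, HpaI-digested fragments were quantified by capillary electrophoresis against DMSO.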

The nature of experiment [10]: ATG_PPRE_CIS: Attagene CIS-FACTORIAL HepG2 Assay for human Peroxisome Proliferator-activated Response Element (PPRE) (AID 2282958). The following applies: HepG2 PPRE cis-element reporter, Attagene transcription factor profiling; actives raise or lower the signal. In outline:
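After human HepG2 hepatoma cells were transiently transfected with cis-promoter reporter constructs, they were exposed to test chemicals for 24 hours. Reporter RNA was then reverse-transcribed, PCR-amplified, FAM-labeled, HpaI-digested and quantified by capillary electrophoresis.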

A short description of experiment [11]: ATG_Sox_CIS: Attagene CIS-FACTORIAL HepG2 Assay for human SRY-box transcription factor (SOX) (AID 2282960). The following applies: HepG2 Attagene cis-factorial SOX reporter, mRNA; actives raise or lower the signal. The method, boiled down: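 Using transiently transfected HepG2 cells, reporter transcription driven by cis elements was assessed 24 h after dosing. Signal was fluorescence of capillary-separated RT-PCR products, with DMSO defining baseline activity.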

In experiment [12] the target is Transcription factor Sp1 (Homo sapiens) (UniProt P08047). The experiment is described as follows: ATG_Sp1_CIS: Attagene CIS-FACTORIAL HepG2 Assay for human Specificity Protein 1 (Sp1) (AID 2282961). Particulars: HepG2 Sp1 cis-reporter transcription, actives raise or lower the signal. In outline:
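After transient transfection of HepG2 cells with cis-promoter reporter units and 24 h chemical treatment, reporter transcripts were quantified by RT-PCR and capillary electrophoresis fluorescence. Gain- and loss-of-signal fitted against DMSO.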

Experiment [13] in a line: ATG_SREBP_CIS: Attagene CIS-FACTORIAL HepG2 Assay for human Sterol Regulatory Element Binding (SREBP) (AID 2282962). Particulars: HepG2 Attagene cis-factorial SREBP reporter, mRNA; actives raise or lower the signal. The method, boiled down:
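Twenty-four hours after chemical dosing of transfected HepG2 cultures, reporter RNA was converted to cDNA, amplified, end-labelled with 6-FAM and resolved by capillary electrophoresis. Responses were fitted relative to DMSO.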

Experiment [14] addresses Signal transducer and activator of transcription 3 (Homo sapiens) (UniProt P40763). The experiment is described as follows: ATG_STAT3_CIS: Attagene CIS-FACTORIAL HepG2 Assay for human Signal Transducer and Activator of Transcription 3 (STAT3) (AID 2282963). The following applies: HepG2, Attagene cis-factorial STAT3 reporter transcription; actives raise or lower the signal. In outline:
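Endogenous STAT3-responsive cis-element activity was read in transiently transfected HepG2 cells after 24 h treatment. Reporter transcripts were quantified via RT-PCR and capillary electrophoresis, with DMSO as negative control and bidirectional curve fitting.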

The nature of experiment [15]: ATG_TA_CIS: Attagene CIS-FACTORIAL HepG2 Assay for human TA Basal Promoter (AID 2282964). Particulars: HepG2 Attagene CIS-factorial TA basal promoter reporter; actives raise or lower the signal. The method, boiled down:
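Background-control readout: TA basal promoter reporter mRNA, fitted in both directions relative to DMSO. Measured by RT-PCR and capillary electrophoresis 24 hours after treating HepG2 human liver cells transiently carrying multiplexed cis-regulated reporter constructs.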

Experiment [16] has as its target Hypoxia-inducible factor 1-alpha (Homo sapiens) (UniProt Q16665). The experiment is described as follows: ATG_HIF1a_CIS: Attagene CIS-FACTORIAL HepG2 Assay for human Hypoxia Inducible Factor 1 (HIF1A) (AID 2282951). The following applies: HepG2 Attagene cis-factorial HIF1a reporter transcription; actives raise or lower the signal. In outline: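 Endogenous-TF cis reporter readout, human HepG2 cells, 24 h incubation; mRNA detected via RT-PCR and capillary electrophoresis fluorescence; DMSO-normalised bidirectional fitting.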

Experiment [17] in a line: ATG_PBREM_CIS: Attagene CIS-FACTORIAL HepG2 Assay for human Phenobarbital-responsive Enhancer Module (PBREM) (AID 2282955). The following applies: HepG2 PBREM cis-reporter, Attagene multiplexed transcription; actives raise or lower the signal. The method, boiled down: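 Readout: reporter mRNA, fluorescent RT-PCR fragments separated by capillary electrophoresis. System: HepG2 transiently transfected with cis-regulated reporter units. Exposure: 24 h. Analysis: bidirectional, DMSO baseline.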

Experiment [18] addresses Bile acid receptor (Homo sapiens) (UniProt Q96RI1). The experiment is described as follows: ATG_IR1_CIS: Attagene CIS-FACTORIAL HepG2 Assay for human Nuclear Receptor Subfamily 1 Group H Member 4 (NR1H4), IR1 submotif (AID 2282946). The following applies: IR1 reporter transcription, actives raise or lower the signal. The method, boiled down:
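Cells (human HepG2) carry transiently transfected cis-promoter reporter transcription units. Compounds are incubated 24 h, total RNA is reverse-transcribed and amplified, and labelled fragments are resolved by capillary electrophoresis. Curves use DMSO as baseline.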

Some structures have more than one record in an assay (separate samples or runs), and their calls can disagree. The source made the active and inactive calls. How the source made its calls: active means hit-call score of the fitted dose curve at least 0.9, where 1 is the maximum; inactive means score below 0.9.

Hypoxia-inducible factor 1-alpha (Homo sapiens), sequence (Q16665 whole entry, looked up): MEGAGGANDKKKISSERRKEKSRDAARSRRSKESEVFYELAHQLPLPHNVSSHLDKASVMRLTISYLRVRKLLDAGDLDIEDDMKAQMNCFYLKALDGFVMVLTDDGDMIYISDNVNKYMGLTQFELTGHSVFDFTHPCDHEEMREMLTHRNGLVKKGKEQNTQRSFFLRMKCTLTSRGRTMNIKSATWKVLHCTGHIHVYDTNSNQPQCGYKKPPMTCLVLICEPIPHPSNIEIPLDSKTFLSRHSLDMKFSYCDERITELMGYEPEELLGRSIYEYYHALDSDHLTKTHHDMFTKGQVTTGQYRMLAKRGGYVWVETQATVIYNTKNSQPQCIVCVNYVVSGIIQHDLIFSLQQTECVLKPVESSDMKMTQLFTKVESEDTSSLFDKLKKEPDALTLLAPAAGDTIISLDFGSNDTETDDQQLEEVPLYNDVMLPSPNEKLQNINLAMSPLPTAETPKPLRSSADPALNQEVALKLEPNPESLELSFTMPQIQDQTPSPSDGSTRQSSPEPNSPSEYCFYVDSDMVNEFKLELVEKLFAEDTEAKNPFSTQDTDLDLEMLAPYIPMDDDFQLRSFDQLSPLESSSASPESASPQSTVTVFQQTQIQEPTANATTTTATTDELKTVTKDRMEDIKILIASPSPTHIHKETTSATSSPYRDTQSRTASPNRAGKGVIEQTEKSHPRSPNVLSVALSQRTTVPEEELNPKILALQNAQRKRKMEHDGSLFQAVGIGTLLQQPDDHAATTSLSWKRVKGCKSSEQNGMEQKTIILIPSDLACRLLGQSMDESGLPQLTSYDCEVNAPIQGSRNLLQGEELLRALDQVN
Hepatocyte nuclear factor 6 (Homo sapiens), sequence (Q9UBC0 whole entry, looked up, the tested form may be a part): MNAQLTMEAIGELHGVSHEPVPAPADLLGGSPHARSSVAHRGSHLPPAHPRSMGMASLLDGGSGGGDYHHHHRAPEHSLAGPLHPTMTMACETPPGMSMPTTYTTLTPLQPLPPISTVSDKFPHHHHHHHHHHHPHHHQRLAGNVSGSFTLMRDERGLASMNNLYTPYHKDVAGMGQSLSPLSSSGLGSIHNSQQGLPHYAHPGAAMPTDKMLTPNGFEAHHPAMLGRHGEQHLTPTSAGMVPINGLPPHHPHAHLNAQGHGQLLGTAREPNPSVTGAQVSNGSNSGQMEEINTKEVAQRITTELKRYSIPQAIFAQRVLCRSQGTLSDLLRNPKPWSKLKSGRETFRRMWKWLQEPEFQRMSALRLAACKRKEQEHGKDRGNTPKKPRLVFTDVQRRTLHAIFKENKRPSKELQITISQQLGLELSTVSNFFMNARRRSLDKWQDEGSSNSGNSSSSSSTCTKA
Signal transducer and activator of transcription 3 (Homo sapiens), sequence (P40763 whole entry, looked up): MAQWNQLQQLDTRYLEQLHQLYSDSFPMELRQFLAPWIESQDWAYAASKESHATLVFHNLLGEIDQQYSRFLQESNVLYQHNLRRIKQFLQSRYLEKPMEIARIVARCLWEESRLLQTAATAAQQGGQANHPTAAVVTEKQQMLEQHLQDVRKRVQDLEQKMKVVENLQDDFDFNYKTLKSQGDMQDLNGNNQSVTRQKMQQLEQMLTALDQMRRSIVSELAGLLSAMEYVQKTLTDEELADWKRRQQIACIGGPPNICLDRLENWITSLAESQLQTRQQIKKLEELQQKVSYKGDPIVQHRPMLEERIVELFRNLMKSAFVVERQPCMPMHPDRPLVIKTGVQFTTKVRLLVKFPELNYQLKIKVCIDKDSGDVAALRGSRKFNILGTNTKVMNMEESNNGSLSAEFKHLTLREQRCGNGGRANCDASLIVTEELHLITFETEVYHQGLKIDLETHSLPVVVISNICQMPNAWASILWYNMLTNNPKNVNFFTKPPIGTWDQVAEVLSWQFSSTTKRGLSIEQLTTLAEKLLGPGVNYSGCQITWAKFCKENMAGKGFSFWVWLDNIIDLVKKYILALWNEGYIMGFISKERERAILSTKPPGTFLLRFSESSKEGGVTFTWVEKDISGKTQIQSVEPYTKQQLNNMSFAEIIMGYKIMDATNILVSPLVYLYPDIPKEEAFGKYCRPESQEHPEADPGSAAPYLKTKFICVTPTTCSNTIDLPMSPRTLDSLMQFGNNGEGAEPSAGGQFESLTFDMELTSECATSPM
Paired box protein Pax-6 (Homo sapiens), sequence (P26367 whole entry, looked up): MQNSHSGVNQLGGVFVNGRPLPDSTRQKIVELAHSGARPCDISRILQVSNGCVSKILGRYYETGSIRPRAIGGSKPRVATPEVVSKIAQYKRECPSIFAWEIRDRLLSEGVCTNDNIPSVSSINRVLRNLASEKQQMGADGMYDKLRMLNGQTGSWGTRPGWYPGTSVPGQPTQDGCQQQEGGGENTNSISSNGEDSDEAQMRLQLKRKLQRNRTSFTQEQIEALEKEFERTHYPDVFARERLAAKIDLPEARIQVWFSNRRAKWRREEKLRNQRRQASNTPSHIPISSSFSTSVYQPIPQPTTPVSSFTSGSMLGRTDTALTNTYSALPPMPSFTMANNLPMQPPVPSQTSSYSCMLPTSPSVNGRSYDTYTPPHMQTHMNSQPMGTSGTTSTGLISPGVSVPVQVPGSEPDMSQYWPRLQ
Heat shock factor protein 1 (Homo sapiens), sequence (Q00613 whole entry, looked up): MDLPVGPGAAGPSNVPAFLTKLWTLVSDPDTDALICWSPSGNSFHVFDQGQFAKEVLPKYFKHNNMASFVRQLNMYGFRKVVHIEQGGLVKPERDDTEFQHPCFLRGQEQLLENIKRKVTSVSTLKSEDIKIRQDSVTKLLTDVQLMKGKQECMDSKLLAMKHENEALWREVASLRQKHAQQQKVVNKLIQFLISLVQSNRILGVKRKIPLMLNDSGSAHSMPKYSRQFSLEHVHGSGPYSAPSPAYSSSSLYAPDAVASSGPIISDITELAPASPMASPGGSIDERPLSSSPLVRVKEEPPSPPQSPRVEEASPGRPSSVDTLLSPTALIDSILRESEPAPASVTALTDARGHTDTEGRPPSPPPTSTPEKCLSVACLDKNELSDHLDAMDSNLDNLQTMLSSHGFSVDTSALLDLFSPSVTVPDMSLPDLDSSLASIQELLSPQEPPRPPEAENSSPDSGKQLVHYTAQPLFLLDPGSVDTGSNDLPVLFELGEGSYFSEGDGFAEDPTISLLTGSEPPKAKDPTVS
Transcription factor Sp1 (Homo sapiens), sequence (P08047 whole entry, looked up): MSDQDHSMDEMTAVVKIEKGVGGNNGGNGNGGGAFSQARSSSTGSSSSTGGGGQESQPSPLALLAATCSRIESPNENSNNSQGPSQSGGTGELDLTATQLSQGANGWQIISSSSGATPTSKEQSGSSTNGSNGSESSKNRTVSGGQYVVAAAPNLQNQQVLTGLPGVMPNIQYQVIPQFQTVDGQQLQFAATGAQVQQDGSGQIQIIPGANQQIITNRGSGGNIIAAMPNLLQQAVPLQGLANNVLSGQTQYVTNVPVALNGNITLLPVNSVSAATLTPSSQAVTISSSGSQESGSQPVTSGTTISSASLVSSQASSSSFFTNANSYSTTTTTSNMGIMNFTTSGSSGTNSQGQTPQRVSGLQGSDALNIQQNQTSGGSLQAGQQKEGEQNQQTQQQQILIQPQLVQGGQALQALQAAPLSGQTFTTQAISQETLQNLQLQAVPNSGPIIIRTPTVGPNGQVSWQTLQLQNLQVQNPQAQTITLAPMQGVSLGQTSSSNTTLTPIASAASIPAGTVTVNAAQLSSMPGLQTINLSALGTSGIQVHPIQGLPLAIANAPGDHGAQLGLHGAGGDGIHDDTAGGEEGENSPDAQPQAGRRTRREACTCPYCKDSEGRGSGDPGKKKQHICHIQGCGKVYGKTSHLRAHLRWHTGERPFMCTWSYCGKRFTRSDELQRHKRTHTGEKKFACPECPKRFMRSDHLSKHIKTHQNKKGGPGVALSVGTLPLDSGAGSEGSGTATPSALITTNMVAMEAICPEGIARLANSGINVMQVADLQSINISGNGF
Bile acid receptor (Homo sapiens), sequence (Q96RI1 whole entry, looked up, the tested form may be a part): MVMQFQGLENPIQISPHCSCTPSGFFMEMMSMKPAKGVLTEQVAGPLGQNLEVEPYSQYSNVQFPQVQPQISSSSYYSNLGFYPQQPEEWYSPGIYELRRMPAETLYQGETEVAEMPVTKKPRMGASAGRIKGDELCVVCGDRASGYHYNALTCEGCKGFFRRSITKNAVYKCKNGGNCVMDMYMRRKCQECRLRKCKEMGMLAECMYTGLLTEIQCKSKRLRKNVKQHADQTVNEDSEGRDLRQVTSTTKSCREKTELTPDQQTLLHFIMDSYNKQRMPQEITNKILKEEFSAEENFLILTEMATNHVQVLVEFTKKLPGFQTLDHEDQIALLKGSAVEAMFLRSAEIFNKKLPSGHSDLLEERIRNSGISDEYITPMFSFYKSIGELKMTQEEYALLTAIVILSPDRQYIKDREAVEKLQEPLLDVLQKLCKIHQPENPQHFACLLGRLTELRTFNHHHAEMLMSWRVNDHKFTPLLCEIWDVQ

With `Nc1ccc(S(=O)(=O)Nc2nccs2)cc1`, the compound was classed as inactive in [1], in [2], in [3], in experiment [4], in experiment [5] and in experiment [6]. Also, the result in experiment [7], in experiment [8], in experiment [9], in experiment [10], in experiment [11] and in experiment [12] was inactive. For the same compound, the call in [13], in experiment [14] and in experiment [15] was inactive.

For `FC(F)(F)C(F)(F)C(F)(F)C(F)(F)CCI`, the compound was called inactive in experiment [1], in experiment [3], in [4], in experiment [16], in experiment [5] and in experiment [7]. The result in experiment [17], in experiment [8], in experiment [9], in experiment [10], in [12] and in experiment [13] was inactive. In addition, the call in experiment [14] and in experiment [15] was inactive.

Regarding `C1COCCN1`, the compound was classed as inactive in [1], in [3], in experiment [4], in experiment [6], in experiment [7] and in [17]. In addition, the compound was called inactive in experiment [8], in experiment [9], in experiment [12], in experiment [13], in [14] and in experiment [15]. Further, the AC50 in experiment [9] was 27.2 µM (active).

As to `CCc1c(Br)c(Br)c(Br)c(Br)c1Br`, the compound was classed as inactive in [1], in [18], in experiment [3], in experiment [4], in experiment [16] and in experiment [5]. In addition, the call in experiment [6], in experiment [7], in experiment [8], in experiment [10], in [12] and in [13] was inactive. Further, the compound was called inactive in experiment [14] and in experiment [15]. In addition, the AC50 in experiment [17] is 23.7 µM (active); in experiment [9], 8.3 µM (active).

The record behind these values is PubChem BioAssay (EPA / NIEHS).
